Measured values as given in PubChem BioAssay (Tox21).
Unmarked numbers belong to inactive results. Inconclusive results are not listed. Entries that show only a call come without a potency. The source made the active and inactive calls. Unless noted, calls come from the whole dose curve; as a rule, active = well fitted curve in the direction sought with a large enough effect in the repeat runs; inconclusive = weak or mixed curves; inactive = no such curve, though single readings can be large; an effect the other way counts as inactive or inconclusive.

Experiments:
[1] = qHTS assay to identify small molecule agonists of the estrogen receptor alpha (ER-alpha) signaling pathway in the presence of an antagonist - cell viability counter screen (AID 1259386);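 note: series mostly up to about 92 µM; cells exposed to compounds for 22 h at 37 °C before the viability read; nearly all actives have a fitted effect of over 30% in size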
Summary of the method: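 Steps: 5-day stripped-FBS culture; seed and incubate 24hr; add ICI-182,780 (10.0nM final); pin 15-point compound titration; incubate 22hr at 37C; add CellTiter-Fluor at 21hr; read fluorescence.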

[2] = molecular target: Progesterone receptor (Homo sapiens) (UniProt P06401); test: qHTS assay to identify small molecule agonists of the progesterone receptor (PR) signaling pathway (AID 1346784; calls by dose curve; note: nearly all actives have a fitted effect of over 30% in size)
Summary of the method: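 PR-UAS-bla HEK 293T cells (beta-lactamase reporter under UAS) in 2% charcoal-stripped FBS, dosed with 23 nL compound after 6 hr, incubated 16hr at 37C. LiveBLAzer B/G FRET substrate added, fluorescence read after 2 hours.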

[3] = qHTS assay to identify small molecule antagonists of the progesterone receptor (PR) signaling pathway - cell viability counter screen (AID 1346798); note: series mostly up to about 92 µM; nearly all actives have a fitted effect of over 50% in size
Summary of the method: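 PR-UAS-bla HEK293T cells, 3,000/well in 2% charcoal-stripped FBS medium, dosed with compounds plus R5020 agonist and incubated 16 h at 37C. Viability then measured in the same wells by CellTiter-Glo luminescence after 30 min at RT.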

[4] = qHTS assay to identify small molecule agonists of the progesterone receptor (PR) signaling pathway - cell viability counter screen (AID 1346799; calls by dose curve; note: nearly all actives have a fitted effect of over 45% in size; note: potency is the fitted concentration of half-maximal effect)
Summary of the method: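 Counter screen in the PR-UAS-bla HEK293T wells (2% charcoal-stripped FBS, 16 h compound exposure at 37 C) after the bla read. CellTiter-Glo added, 30 min at room temperature, luminescence read as cell viability.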

[5] = qHTS assay to identify small molecule antagonists of the TGF-beta/Smad signaling pathway - cell viability counter screen (AID 1346824); note: nearly all actives have a fitted effect of over 50% in size
Summary of the method: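 SBE-bla HEK 293T cells, incubated overnight, then compound plus 0.25 ng/mL TGF-beta1 (stock added) for 5 hr at 37 C. Viability was read in the same wells by CellTiter-Glo luminescence after 30 min at room temperature.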

[6] = qHTS assay to identify small molecule agonists of the TGF-beta/Smad signaling pathway - cell viability counter screen (AID 1346829); note: top concentration of the series differs between compounds; nearly all actives have a fitted effect of over 45% in size
Summary of the method: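 CellTiter-Glo luminescence readout; SBE-bla HEK 293T cells, overnight plating, compound 5 hr at 37 C/5% CO2, then bla substrate 2 hr RT, then CellTiter-Glo 30 min RT.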

[7] = qHTS assay to identify small molecule agonists of the TGF-beta/Smad signaling pathway (AID 1346859; active = well fitted activation curve with a large enough effect in the signal ratio in the repeat runs, not every such curve was filed as active; the % refers to the signal ratio; note: series mostly up to about 77 µM)
Summary of the method: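 SBE-bla HEK293T cells plated overnight, then compound exposure for 5 h at 37 C. Beta-lactamase reporter read with LiveBLAzer B/G FRET substrate after 2 h at room temperature, fluorescence at 405 nm excitation, 460/530 nm emission.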

[8] = molecular target: Thyrotropin-releasing hormone receptor (Homo sapiens) (UniProt P34981); test: qHTS assay to identify small molecule antagonists of the thyrotropin-releasing hormone receptor (TRHR) signaling pathway (AID 1346877; active = well fitted inhibition curve with a large enough effect in the repeat runs, not every such curve was filed as active; note: potency is the fitted concentration of half-maximal effect)
Summary of the method: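 Human TRHR in HEK293 cells; inhibition of the intracellular calcium rise triggered by 1 nM TRH was followed by fluorescence over 3 min. Compounds were run at 15 concentrations, three replicates each.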

[9] = molecular target: Thyrotropin-releasing hormone receptor (Homo sapiens) (UniProt P34981); test: qHTS assay to identify small molecule agonists of the thyrotropin-releasing hormone receptor (TRHR) signaling pathway (AID 1346891; calls by dose curve; note: potency is the fitted concentration of half-maximal effect; for activation: series mostly up to about 58 µM)
Summary of the method: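 HEK293 cells expressing TRHR plated 18 h at 37 C/5% CO2, calcium dye-loaded 2 h at 37 C, then compound added (agonist mode); kinetic calcium fluorescence read 3 min at 1 s intervals; 15 concentrations in triplicate.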

[10] = Human pregnane X receptor (PXR) small molecule agonists, qHTS cell viability counter screen (AID 1346977); note: nearly all actives have a fitted effect of over 50% in size; note: potency is the fitted concentration of half-maximal effect
Summary of the method: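 PXR-Luc HepG2 cells (2,000/well, 5% charcoal-stripped FBS) preincubated 5 hr, then exposed to compounds 24 hr at 37 C. Viability read in the same wells by CellTiter-Fluor fluorescence, reagent added at 23 hr, 1 hr incubation.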

[11] = Caspase-3/7 induction in HepG2 cells by small molecules, qHTS assay (AID 1346978); note: nearly all actives have a fitted effect of over 15% in size
Summary of the method: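 Wild-type HepG2 cells, 2,000/well, settled 5 hr at 37 C and 5% CO2, then compound-treated for 17 hr; caspase-3/7 activity read by luminescent Caspase-Glo 3/7 after 30 min at room temperature.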

[12] = Caspase-3/7 induction in CHO-K1 cells by small molecules, qHTS cell viability counter screen (AID 1346979); note: nearly all actives have a fitted effect of over 35% in size; note: potency is the fitted concentration of half-maximal effect
Summary of the method: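 Wild-type CHO-K1 cells (1,500/well) treated with compound after 5 h plating; after 16 h at 37C, viability read as CellTiter-Fluor fluorescence following 1 h reagent incubation, in the same wells as the caspase read.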

[13] = Caspase-3/7 induction in HepG2 cells by small molecules, qHTS cell viability counter screen (AID 1346981); note: nearly all actives have a fitted effect of over 30% in size; note: potency is the fitted concentration of half-maximal effect
Summary of the method: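 The parent HepG2 line is plated at 2,000 cells per well and rested 5 hr before compound pinning from DMSO stocks. Following a 16-hr treatment at 37 C, a fluorogenic live-cell substrate (CellTiter-Fluor) reports viability after 1 hr.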

[14] = molecular target: Nuclear receptor subfamily 1 group I member 2 (Homo sapiens) (UniProt O75469); test: Human pregnane X receptor (PXR) small molecule agonists, qHTS assay (AID 1346982); note: nearly all actives have a fitted effect of over 35% in size; note: potency is the fitted concentration of half-maximal effect
Summary of the method: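 After plating in 5% charcoal-stripped FBS and a 5 hr rest, PXR-Luc HepG2 cells received compounds in DMSO. Following 24 hr at 37 C, ONE-Glo was added and light output read.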

[15] = Caspase-3/7 induction in CHO-K1 cells by small molecules, qHTS assay (AID 1346980); note: nearly all actives have a fitted effect of over 15% in size
Summary of the method: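 Wild-type CHO-K1 cells exposed to compounds for 17hr at 37 C, 5% CO2. Caspase-3/7 activity then measured by Caspase-Glo 3/7 luminescence after 30min at room temperature.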

[16] = molecular target: Progesterone receptor (Homo sapiens) (UniProt P06401); test: qHTS assay to identify small molecule antagonists of the progesterone receptor (PR) signaling pathway (AID 1346795; active = well fitted inhibition curve with a large enough effect in the signal ratio in the repeat runs, not every such curve was filed as active; the % refers to the signal ratio)
Summary of the method: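 PR-UAS-bla HEK293T cells with beta-lactamase reporter under UAS control, in 2% charcoal-stripped FBS, treated with compounds plus 1 nM promegestone (R5020, final) for 16 hr at 37C. Read-out: FRET beta-lactamase substrate fluorescence after 2 hr at room temperature.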

[17] = molecular target: Nuclear receptor subfamily 1 group I member 2 (Rattus norvegicus) (UniProt Q9R1A7); test: Rat pregnane X receptor (rPXR) activation by small molecules, qHTS assay (AID 1346983); settings: rPXR luciferase reporter cells, One-Glo luminescence, 24 h; max activation: stronger effect = higher value; note: nearly all actives have a fitted effect of over 20% in size
Summary of the method: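 Cell-based rPXR activation assay: rPXR cells, 2,000 per well, rested 5hr at 37 C, then exposed to compounds in DMSO for 24 hr at 37 C. Luciferase activity read by One-Glo luminescence after 30 min at room temperature.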

[18] = molecular target: Nuclear receptor subfamily 1 group I member 2 (Homo sapiens) (UniProt O75469); test: CYP3A4 induction through human pregnane X receptor (PXR) by small molecules, qHTS assay (AID 1346984); note: nearly all actives have a fitted effect of over 40% in size
Summary of the method: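 Human PXR activation is tracked via CYP3A4 promoter-luciferase in DPX-2 (HepG2) cells. Compounds treat cells for 24hr at 37C, and luminescence is read after One-Glo.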

[19] = molecular target: Nuclear receptor subfamily 1 group I member 2 (Homo sapiens) (UniProt O75469); test: Human pregnane X receptor (PXR) activation by small molecules, qHTS assay (AID 1346985); note: nearly all actives have a fitted effect of over 40% in size
Summary of the method: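 DPX-2 cells (HepG2 co-transfected with a PXR response element and a CYP3A4-promoter luciferase construct) were seeded at 2,000 per well, rested 5 hr at 37C, then exposed to DMSO-dissolved compounds for 24 hr. Activation was read as luciferase luminescence.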

Thyrotropin-releasing hormone receptor (Homo sapiens), sequence (P34981 whole entry, looked up): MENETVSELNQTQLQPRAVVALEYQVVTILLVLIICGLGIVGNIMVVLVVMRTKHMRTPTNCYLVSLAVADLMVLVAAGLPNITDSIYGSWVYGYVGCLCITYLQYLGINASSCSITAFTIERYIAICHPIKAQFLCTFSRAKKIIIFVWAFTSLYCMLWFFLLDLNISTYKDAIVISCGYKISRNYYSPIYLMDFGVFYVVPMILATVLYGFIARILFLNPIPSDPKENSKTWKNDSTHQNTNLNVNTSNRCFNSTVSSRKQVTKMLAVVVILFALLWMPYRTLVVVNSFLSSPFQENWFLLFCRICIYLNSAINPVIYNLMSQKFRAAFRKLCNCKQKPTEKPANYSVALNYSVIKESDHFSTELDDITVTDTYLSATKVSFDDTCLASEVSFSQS
Progesterone receptor (Homo sapiens), sequence (P06401 whole entry, looked up): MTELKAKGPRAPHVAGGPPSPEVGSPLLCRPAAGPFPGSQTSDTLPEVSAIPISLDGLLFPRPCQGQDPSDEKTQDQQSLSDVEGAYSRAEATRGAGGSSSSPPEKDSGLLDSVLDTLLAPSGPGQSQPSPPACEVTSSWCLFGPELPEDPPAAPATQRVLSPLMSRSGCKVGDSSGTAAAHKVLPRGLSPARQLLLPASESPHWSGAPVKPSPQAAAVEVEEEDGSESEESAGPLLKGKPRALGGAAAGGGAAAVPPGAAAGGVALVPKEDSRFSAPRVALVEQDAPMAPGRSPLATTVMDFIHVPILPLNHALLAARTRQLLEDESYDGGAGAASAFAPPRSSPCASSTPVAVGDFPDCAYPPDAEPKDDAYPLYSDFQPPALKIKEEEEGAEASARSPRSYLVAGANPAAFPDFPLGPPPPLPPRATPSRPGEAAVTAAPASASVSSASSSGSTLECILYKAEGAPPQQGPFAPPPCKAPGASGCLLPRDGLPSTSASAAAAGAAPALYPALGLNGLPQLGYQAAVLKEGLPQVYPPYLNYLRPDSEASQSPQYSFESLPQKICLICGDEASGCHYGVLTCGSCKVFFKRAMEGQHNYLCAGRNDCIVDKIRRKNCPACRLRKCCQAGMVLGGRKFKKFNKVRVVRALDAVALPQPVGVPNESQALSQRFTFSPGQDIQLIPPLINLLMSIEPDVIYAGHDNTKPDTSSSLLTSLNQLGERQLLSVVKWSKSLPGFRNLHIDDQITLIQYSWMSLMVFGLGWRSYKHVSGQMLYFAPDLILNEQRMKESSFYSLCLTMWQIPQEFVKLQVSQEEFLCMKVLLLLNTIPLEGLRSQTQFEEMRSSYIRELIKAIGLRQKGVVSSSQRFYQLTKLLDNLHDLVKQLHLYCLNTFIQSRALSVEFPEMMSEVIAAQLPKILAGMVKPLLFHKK
Nuclear receptor subfamily 1 group I member 2 (Homo sapiens), sequence (O75469 whole entry, looked up): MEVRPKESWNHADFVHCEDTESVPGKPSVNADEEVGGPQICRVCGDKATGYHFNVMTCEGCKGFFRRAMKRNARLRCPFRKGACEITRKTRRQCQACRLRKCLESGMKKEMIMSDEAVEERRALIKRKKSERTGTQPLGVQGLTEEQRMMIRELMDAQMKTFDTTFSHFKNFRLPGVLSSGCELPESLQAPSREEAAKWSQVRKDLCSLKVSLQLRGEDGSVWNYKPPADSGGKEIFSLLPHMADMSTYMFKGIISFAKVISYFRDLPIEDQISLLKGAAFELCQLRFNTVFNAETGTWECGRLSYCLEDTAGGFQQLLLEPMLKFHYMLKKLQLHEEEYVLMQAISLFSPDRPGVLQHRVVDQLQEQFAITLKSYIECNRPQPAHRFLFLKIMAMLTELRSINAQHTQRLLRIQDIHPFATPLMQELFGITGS
Nuclear receptor subfamily 1 group I member 2 (Rattus norvegicus), sequence (Q9R1A7 whole entry, looked up): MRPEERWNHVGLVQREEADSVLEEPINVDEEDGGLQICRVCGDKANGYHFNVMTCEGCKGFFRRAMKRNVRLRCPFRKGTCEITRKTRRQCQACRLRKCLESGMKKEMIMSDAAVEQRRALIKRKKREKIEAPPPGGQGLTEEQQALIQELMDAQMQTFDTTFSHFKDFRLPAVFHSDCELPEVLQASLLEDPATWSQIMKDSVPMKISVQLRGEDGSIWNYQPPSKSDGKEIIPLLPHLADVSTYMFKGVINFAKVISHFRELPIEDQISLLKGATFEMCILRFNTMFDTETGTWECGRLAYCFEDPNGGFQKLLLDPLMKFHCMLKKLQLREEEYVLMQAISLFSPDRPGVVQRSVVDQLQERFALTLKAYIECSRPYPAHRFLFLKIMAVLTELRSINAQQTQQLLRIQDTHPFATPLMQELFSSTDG

| SMILES | Potency [1] | Potency [2] | Potency [3] | Potency [4] | Potency [5] | Potency [6] | outcome [7] | Potency [8] | Potency [9] | Potency [10] | Potency [11] | Potency [12] | Potency [13] | Potency [14] | Potency [15] | Potency [16] | max activation [17] | Potency [18] | Potency [19] |
| --- | --- | --- | --- | --- | --- | --- | --- | --- | --- | --- | --- | --- | --- | --- | --- | --- | --- | --- | --- |
| CCO[C@H]1O[C@@H]2OC3(C)CC[C@H]4[C@H](C)CC[C@@H]([C@H]1C)[C@@]24OO3 | inactive | inactive | inactive | inactive | inactive | inactive | inactive | inactive | inactive | inactive | inactive | 0.266 µM (active) | inactive | inactive | – | – | – | – | – |
| O=C(Nc1ccccc1)Nc1ccnc(Cl)c1 | – | inactive | – | – | – | inactive | inactive | – | – | 43.3 µM (active) | inactive | 48.6 µM (active) | – | 30.6 µM (active) | inactive | – | – | – | – |
| II | – | inactive | – | 10.9 µM (active) | inactive | inactive | inactive | – | – | inactive | inactive | – | – | inactive | inactive | – | – | – | – |
| COc1ccc(-c2ccccc2)cc1NNC(=O)OC(C)C | – | – | – | – | inactive | inactive | inactive | inactive | inactive | – | inactive | – | – | 71.5 µM (active) | inactive | – | – | – | – |
| CCCN(CCC)c1c([N+](=O)[O-])cc(S(C)(=O)=O)cc1[N+](=O)[O-] | inactive | inactive | inactive | inactive | inactive | inactive | inactive | – | – | inactive | – | – | – | 2.43 µM (active) | inactive | – | – | – | – |
| O=C(O)C(F)(F)C(F)(F)C(F)(F)C(F)(F)C(F)(F)C(F)(F)C(F)(F)C(F)(F)C(F)(F)C(F)(F)F | inactive | – | inactive | – | inactive | inactive | inactive | inactive | inactive | inactive | inactive | inactive | – | inactive | inactive | inactive | – | – | – |
| C/C(=C\c1ccccc1)[N+](=O)[O-] | – | – | – | 68.6 µM (active) | inactive | inactive | – | inactive | inactive | – | – | 10.9 µM (active) | 68.6 µM (active) | 24.3 µM (active) | inactive | – | – | – | – |
| O=C1NCN(c2ccccc2)C12CCN(CCCOc1ccc(F)cc1)CC2 | – | inactive | inactive | inactive | inactive | inactive | inactive | 6.58 µM (active) | 6.01 µM (active) | 6.68 µM (active) | – | 26.6 µM (active) | 7.5 µM (active) | 5.96 µM (active) | inactive | – | -0.12% | inactive | inactive |
